Data as given in article PMC4336329 (PLoS ONE, 2015).
About 14,000 (4.5%) of roughly 310,000 compounds showed an effect of 50% or more. The effect is printed as a negative number. The entries come from a sample that favours strong results as a whole.

The molecules below were run against human ether-à-go-go-related gene (hERG) potassium channel (human, UniProt Q12809) (assay: primary screen, population patch clamp on CHO cells stably expressing hERG; higher = less effect of the substance).
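Also: peak tail current of the secondary pulse compared with the same well before compound.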

Chain of human ether-à-go-go-related gene (hERG) potassium channel (Q12809 whole entry, looked up): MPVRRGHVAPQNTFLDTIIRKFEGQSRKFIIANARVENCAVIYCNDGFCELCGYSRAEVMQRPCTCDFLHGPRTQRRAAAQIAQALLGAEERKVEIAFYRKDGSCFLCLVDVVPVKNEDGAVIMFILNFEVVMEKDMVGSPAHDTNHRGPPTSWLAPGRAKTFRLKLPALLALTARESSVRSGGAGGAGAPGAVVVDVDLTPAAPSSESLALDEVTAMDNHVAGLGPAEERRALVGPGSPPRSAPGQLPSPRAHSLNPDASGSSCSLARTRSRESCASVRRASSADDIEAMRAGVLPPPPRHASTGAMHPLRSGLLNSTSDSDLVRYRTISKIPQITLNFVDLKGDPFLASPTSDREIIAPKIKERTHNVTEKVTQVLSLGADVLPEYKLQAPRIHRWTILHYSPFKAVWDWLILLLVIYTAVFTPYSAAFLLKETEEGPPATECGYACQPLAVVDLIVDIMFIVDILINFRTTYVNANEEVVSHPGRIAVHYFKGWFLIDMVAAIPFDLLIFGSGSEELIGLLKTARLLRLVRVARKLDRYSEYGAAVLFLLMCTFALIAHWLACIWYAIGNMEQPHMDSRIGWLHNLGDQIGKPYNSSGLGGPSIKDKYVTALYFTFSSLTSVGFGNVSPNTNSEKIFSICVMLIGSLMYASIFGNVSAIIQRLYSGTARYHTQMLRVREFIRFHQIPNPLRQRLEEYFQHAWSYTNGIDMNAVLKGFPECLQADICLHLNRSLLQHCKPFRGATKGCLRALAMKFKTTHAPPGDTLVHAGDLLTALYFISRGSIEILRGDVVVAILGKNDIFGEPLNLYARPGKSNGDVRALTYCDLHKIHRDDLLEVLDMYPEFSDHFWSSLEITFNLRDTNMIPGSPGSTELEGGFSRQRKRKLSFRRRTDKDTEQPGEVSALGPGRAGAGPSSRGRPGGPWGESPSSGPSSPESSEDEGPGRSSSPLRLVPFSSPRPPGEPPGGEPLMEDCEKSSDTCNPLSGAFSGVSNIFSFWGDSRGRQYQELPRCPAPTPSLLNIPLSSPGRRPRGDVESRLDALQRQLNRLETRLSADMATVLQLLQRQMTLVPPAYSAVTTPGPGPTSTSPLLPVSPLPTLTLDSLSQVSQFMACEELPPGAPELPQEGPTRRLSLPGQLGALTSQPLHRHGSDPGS

Compound | hERG current change (%, negative = inhibition) at 10uM
COc1cccc(C2C(=O)N(C3CCCCC3)CC(=O)N2Cc2ccc(F)cc2)c1 (stereo not drawn) | -43.8%
Cc1c(CNCCc2ccc(Cl)cc2)c(C(=O)O)c(C)n1Cc1ccccc1 | -50.1%
COc1ccc(C2(C(=O)Nc3ccc(C(=O)O)cc3)CCOCC2)cc1 | 9.95%
O=C(COC(=O)c1cc(Cl)ccc1O)NCCNC(=O)COC(=O)c1cc(Cl)ccc1O | 21.4%
CC(=O)N1CCc2c(sc3c2c(=O)n(Cc2ccccc2)c(=O)n3CC(=O)NCC2CCCO2)C1 (stereo not drawn) | -21.6%
Cc1cc(N2CCN(C)CC2)nc2ccc(NC(=O)c3cccnc3Cl)cc12 | -2.54%
COc1ccc(N2CCN(CC(O)COC(c3ccccc3)c3ccccc3)CC2)cc1 (stereo not drawn) | -64.9%
C[C@@H]1O[C@@H](Oc2c(-c3cc(O)c(O)c(O)c3)oc3cc(O)cc(O)c3c2=O)[C@H](O)[C@H](O)[C@H]1O | 4%
CCc1ccc(NC(=O)CSc2nc3ccccc3c(=O)n2CCCC(=O)NCCCN2CCOCC2)cc1 | -66.6%
O=C(O)C1CC=CCC1C(=O)Nc1cccc(C(=O)N2CCCCC2)c1 (stereo not drawn) | -5.25%
CC(C)N1CCN(Cc2cc(F)ccc2-n2cccn2)CC1CCO (stereo not drawn) | 11.2%
CCOc1ccc(/C=N/OCC(=O)NCc2ccco2)cc1 | -12.9%
CCC(CC)C(=O)NCCc1ccc(F)cc1 | 12.1%
CC1CCCN(CCCNC(=O)c2cc3c(Cl)nc4ccccc4c3s2)C1 (stereo not drawn) | -55.6%
Cn1c(=O)c2c(-c3ccc(C(C)(C)C)cc3)n(N3CCOCC3)cc2n(C)c1=O | -26.7%
CC(NCc1ccccc1Cl)C(O)c1ccccc1.Cl (stereo not drawn) | 4.31%
CCCC1(c2ccccc2)NC(=O)N(CC(=O)c2[nH]c(C)c(C(=O)OCC)c2C)C1=O (stereo not drawn) | 12.5%
COc1ccc(-c2[nH]ncc2CNCCc2ncccc2C)cc1F | -41.7%
COc1ccc(C(=O)NCc2nnc(SCC(=O)c3ccccc3)n2C)cc1OC | -18.2%
CC1CC(C)CN(C/C=C/c2ccccc2[N+](=O)[O-])C1 (stereo not drawn) | -55.9%

Compound | hERG current change (%, negative = inhibition) at 10uM
Cc1ncoc1C(=O)N1CCCC(C(=O)Nc2cccc(-c3ccc(F)cc3)c2)C1 (stereo not drawn) | -36.4%
Cc1ccc(-c2nnc(N3CCN(c4ccccn4)CC3)c3ccccc23)cc1 | -46.3%
O=c1cc(N2CCc3ccccc3C2)[nH]c(=O)n1-c1ccc(Cl)cc1 | 3.07%
O=C(OCC#CCSc1nnc(-c2ccncc2)o1)c1cccs1 | -53.2%
CSc1ccc(CN(C)CC(=O)Nc2ccccc2Br)cc1 | 17.3%
Nc1ccc(N=Nc2ccccc2)c2cccnc12 | 17.2%
O=C(NCc1ccc(Cl)cc1)C(=O)NCC1OCCN1S(=O)(=O)c1ccc2c(c1)OCCO2 (stereo not drawn) | -7.02%
Cn1ncc(Cl)c1C(=O)NCC1CCCO1 (stereo not drawn) | 9.21%
Cc1ccc(N2CCN(C(=O)c3ccccc3F)CC2)c(C)c1 | -8.81%
CC(C)(C)OC(=O)N[C@@H](Cc1c[nH]c2ccccc12)c1nnc(SCC(N)=O)o1 | -3.96%
CCN1CCN(Cc2nc(N)nc(Nc3ccc(C)c(C)c3)n2)CC1 | -65.8%
Cc1ccc(-c2nnn(CC(=O)N(Cc3cccs3)C(C(=O)NC(C)(C)C)c3ccco3)n2)o1 (stereo not drawn) | 14.4%
CCOc1ccc(N2C(=O)CC(N3CCC(O)(c4ccc(Br)cc4)CC3)C2=O)cc1 (stereo not drawn) | -49.1%
Cc1c(C)[n+](=O)c(-c2ccc(Br)cc2)c(C)n1[O-] | 13.1%
COC(=O)C1=CO[C@@H](C)[C@H]2CN3CCc4c([nH]c5ccccc45)[C@@H]3C[C@H]12.Cl | -20.2%
Nc1nc2c(c(=O)[nH]1)CN(Cc1ccccc1)CC2 | 7.8%
CCN(CC(=O)NCc1cccs1)C(=O)CCC(=O)c1ccc(C)cc1 | -46.9%
COc1ccc(CC(=O)NCC2CCCN(Cc3ccc(OC(F)(F)F)cc3)C2)cc1 (stereo not drawn) | -63.7%
O=S(=O)(c1cccc(-c2nnc(SC(F)F)n2-c2ccccc2)c1)N1CCCCC1 | -30.3%
Cc1csc(NC(=O)c2sccc2C)n1 | 12.7%

Compound | hERG current change (%, negative = inhibition) at 10uM
CC1=CC(C)(C)Nc2ccc(OC(=O)CN3C(=O)c4ccccc4C3=O)cc21 | 15%
Cc1ccc(CN2CCN(Cc3cccc4c3OCO4)CC2CCO)cc1 (stereo not drawn) | -51.2%
COc1ccccc1CCNC(=O)/C(=C/c1cccnc1)NC(=O)c1ccccc1 | -33.9%
CCOC(=O)C1(Cc2ccccc2)CCCN(CCCn2cccn2)C1 (stereo not drawn) | -14.2%
CCn1c(SCc2ccccc2)nc2ccccc2c1=O | 2.76%
Cc1c(Cl)ccc2c(C(=O)O)cc(-c3ccccc3)nc12 | -1.96%
Cl.OCCNCc1cc(Br)ccc1OCc1ccccc1Cl | -74.9%
Cc1ccc(S(=O)(=O)N2CCN(C(=O)c3ccccc3)CC2)cc1 | -31%
CCN(CC)C(=O)NC1CC2CCCC(C1)N2Cc1ccccc1 (stereo not drawn) | -6.25%
COc1ccc(NC(=O)CSc2nnc(-c3ccccc3C)n2N)cc1 | 31.2%
O=C(CN1CCN(S(=O)(=O)c2ccc(F)cc2)CC1)Nc1ccccc1F | -56.1%
Cc1ccccc1N1CCN(C2CCCN(C(=O)c3snnc3C)C2)CC1 (stereo not drawn) | 5.72%
COc1ccc(NC(=O)CN(C)C(=O)c2cccc3ccccc23)cc1 | 3.09%
COc1ccc2nc(C)c3cc(C)oc3c2c1 | -15.5%
Cc1cc(C)cc(NC(=O)CSc2nc3ccncc3[nH]2)c1 | 8.99%
C=C1c2cc(C)ccc2NC(=O)N1c1ccccc1 | 2.71%
Cc1ccc(N(C)C(=O)n2cnc3ccccc32)cc1 | -1.52%
CCOC(=O)/C(=C/c1c(C)n(C)c2ccc([N+](=O)[O-])cc12)C(C)=O | -19.6%
Cc1ccc(C)c(-n2cc(CN3CCN(C(=O)c4ncn[nH]4)CC3)c(-c3ccccc3)n2)c1 | -30.7%
O=C(Nc1nc2ccccc2[nH]1)C1CCN(S(=O)(=O)c2cccs2)CC1 | -0.923%
